# High-throughput results: PubChem BioAssay, National Center for Advancing Translational Sciences (NCATS)
# Many of the other results were omitted from the sample, so hits are more common in it than they were.
# RXFP1 agonist = qHTS Assay for Agonists of the Relaxin Receptor RXFP1. HEK293T-RXFP1 cAMP TR-FRET, 30 min; response scale: percent of porcine relaxin response, buffer zero. Potency, µM (titrated, usually from 57.5 µM), without a hit: at the top dose activation, actives largely listed as activators. hit rate 0.3% among 370,000. Relaxin receptor 1 (Homo sapiens), Q9HBX9; further: potency means the concentration at half of the fitted maximal effect; on the % scale 0 is the no-effect control and ±100 the full control effect; nearly all actives have a fitted effect of over 60% in size
# Target sequence (Q9HBX9 whole entry, looked up): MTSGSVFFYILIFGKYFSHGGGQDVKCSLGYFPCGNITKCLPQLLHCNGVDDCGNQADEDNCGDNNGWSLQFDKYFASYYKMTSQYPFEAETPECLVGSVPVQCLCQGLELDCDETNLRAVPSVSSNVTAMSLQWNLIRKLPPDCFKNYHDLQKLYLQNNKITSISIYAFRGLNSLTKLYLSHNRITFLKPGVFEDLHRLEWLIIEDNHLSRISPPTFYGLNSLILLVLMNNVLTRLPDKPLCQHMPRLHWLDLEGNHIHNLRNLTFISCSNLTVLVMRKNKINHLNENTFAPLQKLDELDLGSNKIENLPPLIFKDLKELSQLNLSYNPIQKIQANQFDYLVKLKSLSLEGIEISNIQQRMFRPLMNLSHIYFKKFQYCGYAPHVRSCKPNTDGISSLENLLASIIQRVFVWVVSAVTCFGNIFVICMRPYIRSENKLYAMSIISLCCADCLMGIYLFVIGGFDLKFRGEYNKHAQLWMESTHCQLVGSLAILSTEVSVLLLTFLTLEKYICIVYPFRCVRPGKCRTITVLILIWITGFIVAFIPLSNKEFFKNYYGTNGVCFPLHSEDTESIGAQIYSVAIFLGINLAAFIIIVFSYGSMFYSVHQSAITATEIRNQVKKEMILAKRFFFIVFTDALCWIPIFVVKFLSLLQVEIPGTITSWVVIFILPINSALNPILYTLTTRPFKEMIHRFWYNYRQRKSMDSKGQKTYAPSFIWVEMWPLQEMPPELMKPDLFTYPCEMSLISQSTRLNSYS
#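 cAMP rise read by TR-FRET after 30 min, 37C compound exposure (up to 58 uM) in RXFP1-transfected HEK293 cells with Ro 20174 present. EC50 from Hill-equation fits, with 29 nM porcine relaxin as 100% and buffer as basal.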
# RXFP1 antagonist = qHTS Assay for Antagonists of the Relaxin Receptor RXFP1; AID 1259400, 2018; activity change, negative = inhibition, % at 57.5 µM; hit rate 0.59% among 350,000; HEK293-RXFP1, relaxin-stimulated cAMP HTRF, 30 min; hits give low values; Relaxin receptor 1 (Homo sapiens), Q9HBX9;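 active means activity change of -60% or lower, but not beyond a set lower limit; inconclusive means change between -60% and -40%, or beyond the set limit; inactive means change above -40%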; further: on the % scale 0 is the no-effect control and ±100 the full control effect
# TCR activator = Activators of T cell receptors: qHTS campaign. primary human leukocytes, anti-CD3, IL-2 HTRF, 48 h. Potency, µM (highest dose often 9.22 µM), for the others: top-dose activation of IL-2 secretion, actives largely listed as activators. 330,000 tested, under 10 active; further: % of control where 0% means no effect
#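 Human primary leukocytes + a-CD3 beads + cpd, 48 hr; IL-2 in supernatant by HTRF (ex 320nm / em 665nm). No co-stimulatory signal supplied.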
# TSHR antagonist = Antagonists of the Thyroid Stimulating Hormone Receptor: HTS campaign. hit rate 0.2% among 330,000. activity change, negative = inhibition, % at 11.5 µM. TSHR-expressing cells, TSH-stimulated cAMP HTRF, 2 h; hits give low values;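 active means activity change below a set negative limit, meaning inhibition stronger than a set level, cut at about -70% in these data; inconclusive means activity change between two set negative limits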; further: on the % scale 0 is the no-effect control and ±100 the full control effect
#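 Cell-based HTRF cAMP assay; TSHR cells + compound, TSH EC80 (4nM final), 2 h, 37 deg C. Lysis with anti-cAMP cryptate and cAMP-d2, 30 min RT, read 665/620 nm.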
# NPSR antag = qHTS Assay for Antagonists of the Neuropeptide S Receptor: cAMP Signal Transduction; Potency, µM (top dose mostly 38.3 µM), for inactives: at the top dose activity change, negative = inhibition, most hits filed as inhibitors; AID 1461, 2008; CHO-NPSR cells, cAMP TR-FRET, antagonist mode; hit rate 1% among 220,000; Q6W5P4; further: potency means the concentration at half of the fitted maximal effect; on the % scale 0 is the no-effect control and ±100 the full control effect; nearly all actives have a fitted effect of over 50% in size
# PTHR1 ag = qHTS for PTHR1 Agonists: Primary Screen; Parathyroid hormone/parathyroid hormone-related peptide receptor (Homo sapiens), Q03431; HEK293 GP2 PTHR1 cells, GloSensor cAMP luminescence, 1 h; Potency, µM (top dose mostly 115 µM), without a hit: at the highest dose activation, hits mostly activators; hit rate 0.075% among 410,000; further: potency means the concentration at half of the fitted maximal effect; nearly all actives have a fitted effect of over 55% in size
#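 HEK-293-derived GP2 cells expressing PTHR1 and a GloSensor cAMP reporter, 3,000/well, plated overnight, given luciferin plus IBMX (each 0.5 mM as added) for 1 h at 37 °C, then compound for 1 h at 37 °C. Luminescence was read after 15 min at room temperature.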
# Active calls of the source: *; i = inactive; ? = inconclusive; / = no result given; ! = not active in a repeat; [ ] = dose if it differs, or a comment. Unless noted, the call rests on the fitted dose curve; in most records, active means well fitted curve in the direction sought with a large enough effect; inconclusive means small, poorly fitted or top-dose-only effect, or another doubt; inactive means no such curve, though single readings can be large; an effect the other way counts as inactive or inconclusive.
SMILES,RXFP1 agonist,RXFP1 antagonist,TCR activator,TSHR antagonist,NPSR antag,PTHR1 ag
O=C(O)CCCC[P+](c1ccccc1)(c1ccccc1)c1ccccc1,/,4,/,/,/,/
Cc1cc(N2C(=O)C(O)=C(C(=O)c3cc4ccccc4o3)C2c2cccc(Br)c2)no1 (centres undefined),16µM*,10,10%,-22,/,-28%
Cc1ccc(-c2csc(N/N=C/c3ccco3)n2)cc1,-1%,-37,-64%,-8,-16%[46.1 µM],-29%
O=C(CN1C(=O)CCSc2ccc(S(=O)(=O)N3CCCC3)cc21)Nc1cccc(Cl)c1,1%,-10,/,/,/,-17%
FC(F)(F)c1nc2cc3nc4ccccc4[nH]c3cc2n1,-1%,-19,3%,-26,13µM*,-26%
CCOc1ccc(/C=C/[N+](=O)[O-])c2ccccc12,2%,-69*,-3%,-32,10µM*,-16%[57.5 µM]
O=C(Nc1ccc(F)cc1)c1ccc2c(=O)n(CC3CCCO3)c(=S)[nH]c2c1 (centres undefined),4%,-68*,-1%,-13,/,-16%
Cn1c(CNC(=O)C(Cc2ccccc2)NC(=O)c2ccccc2)cc(=O)n(C)c1=O (centres undefined),-6%,-7,6%,-144*,/,i
CC1CCN(c2nc(-c3ccccc3)c(C#N)c(=O)[nH]2)CC1,14%,-3,5%,3,13µM*,-6%[57.5 µM]
Cc1nc2ccc(NC(=O)c3ccc(Cl)c([N+](=O)[O-])c3)cc2s1,3%,-15,1%[46.1 µM],-6,14%,-20%
Cc1ccc(C(=O)Nc2nc(-c3ccc(F)cc3)cs2)o1,0%,-33,-4%,-121*,/,-41%
CCc1ccc2nc3c(c(C(=O)O)c2c1)CCC3,2%,1,2%,16,-7%[46.1 µM],i
CN(C)CCCN(C(=O)c1ccc2c(c1)OCCO2)c1nc2ccc(Cl)cc2s1,1%,/,/,10,/,/
CC(C)C(C(=O)Nc1nccs1)c1ccc(Cl)cc1 (centres undefined),3%,-83*,1%,-10,-42%,-19%
O=C(Nc1ccc(F)cc1)c1nc(S(=O)(=O)Cc2ccccc2)ncc1Cl,-2%,-105*,-2%,?,/,-22%
COc1ccc(Cl)cc1NC(=O)c1c(NCc2ccc(C)o2)sc2c1CCCC2,1%,-61*,/,/,/,i
COc1ccc(NC(=O)CSc2nnnn2C)cc1S(=O)(=O)N1CCCCC1,4%,-82*,-9%,4,/,i
CCC(=O)Oc1ccc2c(c1)CC[C@@H]1[C@@H]2CC[C@@]2(C)[C@H]1C[C@@H](OC(=O)CC)[C@@H]2OC(=O)CC,/,-20,/,/,/,/
O=C1C(Cl)=C(Nc2ccccc2)C(=O)c2ccccc21,1%,/,5%[46.1 µM],-3,?,-30%
CN1CC(c2ccccc2)C2(SC(=S)N(Cc3ccco3)C2=O)C12C(=O)Nc1ccccc12 (centres undefined),-2%,-9,4%,-4,10µM*,-15%
COc1ccc(N(C)C(=S)Oc2ccc(C(=O)Nc3ccccc3)cc2)cc1,3%,/,/,-15,-24%[46.1 µM],/
Cc1ccc(Cl)cc1NC(=O)Cn1nc2c(cc1=O)CC(C)CC2 (centres undefined),0%,-11,/,/,/,-26%
O=C(O)c1cc(-c2ccc(/C=C3/SC(=S)N(Cc4ccccc4)C3=O)o2)ccc1Cl,-1%,-27,2%,8,10µM*,-21%
CCN(CCNCC(O)COCc1ccc(Cl)cc1)c1cccc(C)c1 (centres undefined),1%,-70*,7%,17,?,-9%
Cc1cccc(OCC(O)Cn2c(=N)n(CCN3CCCCC3)c3ccccc32)c1 (centres undefined),2%,-63*!,1%,10,20%[46.1 µM],2%[57.5 µM]
SMILES,RXFP1 agonist,RXFP1 antagonist,TCR activator,TSHR antagonist,NPSR antag,PTHR1 ag
Cc1sc(-n2c(C)cc(/C=C3\SC(=S)NC3=O)c2C)c(C#N)c1C,1%,-105*,-38%,-29,-19%[46.1 µM],-44%[57.5 µM]
Cc1nc(SCC(=O)N2CCN(c3ccccc3)CC2)n[nH]1,-1%,7,-5%,-89*,/,i
CCN1CCCC1CNC(=O)c1ccc2c(c1)N(Cc1ccccc1F)C(=O)c1ccccc1S2(=O)=O (centres undefined),-1%,-100*,1%,23,/,i
Cc1nn(C(C)C(=O)N2CCN(c3ccc(Cl)cc3)CC2)c(=O)c2cc3occc3n12 (centres undefined),1%,/,/,/,/,-21%
CC(C)Cc1ccc(C(C)C(=O)OCc2ccccn2)cc1 (centres undefined),/,-32,/,/,/,/
Cn1c(SCc2nnc(-c3ccc(F)cc3)o2)nnc1C1COc2ccccc2O1 (centres undefined),2%,9,4%,33,-9%[46.1 µM],-7%
CC(Oc1ccccc1)C(=O)NC1CCCCCCC1 (centres undefined),-2%,-15,7%,-18,/,i
Cc1c(C(=O)NCc2ccccc2)sc2nc3n(c(=O)c12)CCC3,0%,-9,/,/,/,13%
COc1ccc(S(=O)(=O)N(C(=O)c2ccco2)c2cc3sc(=O)oc3c3ccccc23)cc1,0%,?,-9%,-12,-12%,5%
COc1ccc(CC(=O)Nc2ccc(-c3nc4ccccc4s3)cc2Cl)cc1OC,3%,-5,/,/,/,i
CCOC(=O)c1sc(=NC(=O)c2ccccc2)n(C)c1C,5%,-9,3%,-7,?,-17%
C=CCOC(=O)C1=C(C)N(C)C(=O)NC1c1cc2c(cc1Br)OCO2 (centres undefined),3%,-74*,4%,-9,-9%[46.1 µM],-9%[57.5 µM]
Cc1cccc(C)c1NC(=O)c1nc(S(=O)(=O)Cc2ccccc2)ncc1Cl,-2%,-70*,5%,?,/,-20%
CCCCN(CCN(CCCC)C(=O)N1CCOCC1)C(=O)N1CCOCC1,/,-6,/,/,/,/
CSC1=NSC2=NC(=O)/C(=C\c3coc4ccccc4c3=O)C(=N)N12,0%,-21,-2%[46.1 µM],-91*,-38%,-31%
O=C(NC1CC1)c1sc2cc(Cl)ccc2c1Cl,0%,-8,2%,-14,/,-4%
CCc1ccc(Cc2cnc(NC(=O)C3=NCCN3)s2)cc1,-3%,-116*,0%,-16,-3%,-7%
CCN(CC)c1ccc(/C=N/Nc2nc3ccccc3[nH]2)cc1,-1%,-1,-1%[46.1 µM],-6,5µM*,i
